For 49 compounds, HER2 level % of control results are on record in PubChem BioAssay AID645 (SRMLSC, 2007).

Among all 65,000 compounds or so, about 450 (0.69%) were called active. This excerpt belongs to a sample that is enriched for actives. A number with no mark means an inactive call.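 Rule for the calls: active = HER2 level under 5% of the carrier-only control; inconclusive = no clear call, values can overlap the other calls; inactive = the rest.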

Chain of Receptor tyrosine-protein kinase erbB-2 (Homo sapiens) (P04626 whole entry, looked up): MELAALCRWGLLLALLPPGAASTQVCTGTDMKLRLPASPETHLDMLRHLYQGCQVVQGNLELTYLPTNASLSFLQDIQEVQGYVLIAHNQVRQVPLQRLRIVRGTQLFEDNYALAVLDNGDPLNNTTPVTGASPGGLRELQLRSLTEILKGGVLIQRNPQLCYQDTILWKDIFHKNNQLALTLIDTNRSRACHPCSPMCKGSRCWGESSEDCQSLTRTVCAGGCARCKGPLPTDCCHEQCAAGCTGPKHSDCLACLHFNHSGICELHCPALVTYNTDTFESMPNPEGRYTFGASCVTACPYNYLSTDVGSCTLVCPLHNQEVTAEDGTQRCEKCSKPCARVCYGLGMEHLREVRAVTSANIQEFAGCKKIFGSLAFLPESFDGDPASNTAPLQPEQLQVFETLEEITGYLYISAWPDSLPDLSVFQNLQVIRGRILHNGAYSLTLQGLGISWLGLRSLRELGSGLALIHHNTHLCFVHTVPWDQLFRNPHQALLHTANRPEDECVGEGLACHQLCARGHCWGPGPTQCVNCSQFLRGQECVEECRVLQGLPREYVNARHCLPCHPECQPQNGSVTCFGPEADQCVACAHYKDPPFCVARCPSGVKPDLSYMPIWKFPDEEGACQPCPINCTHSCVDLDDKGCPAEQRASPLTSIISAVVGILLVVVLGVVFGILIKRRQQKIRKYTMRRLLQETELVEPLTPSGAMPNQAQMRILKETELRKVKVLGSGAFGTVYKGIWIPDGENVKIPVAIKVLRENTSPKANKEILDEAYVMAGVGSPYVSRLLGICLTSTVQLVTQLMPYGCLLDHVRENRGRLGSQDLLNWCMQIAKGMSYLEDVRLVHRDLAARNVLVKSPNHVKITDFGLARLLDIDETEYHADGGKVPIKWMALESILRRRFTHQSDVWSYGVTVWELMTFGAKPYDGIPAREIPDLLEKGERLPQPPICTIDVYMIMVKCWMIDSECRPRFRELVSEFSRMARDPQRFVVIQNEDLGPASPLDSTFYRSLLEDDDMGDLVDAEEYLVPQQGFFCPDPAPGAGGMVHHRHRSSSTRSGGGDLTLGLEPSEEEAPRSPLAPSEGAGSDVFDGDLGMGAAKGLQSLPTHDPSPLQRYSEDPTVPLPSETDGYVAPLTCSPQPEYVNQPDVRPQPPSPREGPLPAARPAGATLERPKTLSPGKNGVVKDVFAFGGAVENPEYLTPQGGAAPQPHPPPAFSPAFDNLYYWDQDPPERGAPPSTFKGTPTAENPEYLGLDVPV

This experiment has as its target Receptor tyrosine-protein kinase erbB-2 (Homo sapiens) (UniProt P04626). Kind of experiment: reducers of endogenous HER2 protein levels – SKBR-3 cells, AlphaScreen, 66K library, primary screen (AID 645).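 Note: 100% = DMSO carrier and 0% = 500 nM PU-H71 HSP90 inhibitor; lower value means stronger loss of Her2 protein.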 Conditions: SKBR-3 HER2 protein level, 18-24 h, at 10 µM, hits give low values. (Bead proximity is the source of the signal in Alpha formats.)
On to `COc1ccc(C(c2nnnn2C2CCCCC2)N2CCN(c3ccccc3F)CC2)cc1` (centres undefined), for which the HER2 level % of control was 80.7%.

`Cc1nc2nc3c(cn2n1)C(=O)CC(c1ccccc1)C3` (centres undefined): the HER2 level % of control was 122%.

For `CCn1ncc(Br)c1C(=O)Nc1cc(C)ccc1F`, the HER2 level % of control was 75.8%.

`Cc1ccccc1-n1c(SCC(=O)NCc2cccs2)nnc1-c1ccncc1`: the HER2 level % of control is 108%.

In the case of `O=C(N1CCOCC1)N1CCOCC1`, the HER2 level % of control is 112%.

Turning to `COc1cc(NS(=O)(=O)c2ccc(NC(C)=O)cc2)cc(OC)c1`, the HER2 level % of control was 90.4%.

For the compound `Cc1cc(C)nc(SCc2ccccc2C#N)n1`, the HER2 level % of control was 112%.

Consider `Brc1cnc(N2CCCC2)nc1N1CCCCC1`, for which the HER2 level % of control was 69.2%.

On to `CCn1c(SCC(=O)NCC2CCCO2)nc2cc(S(=O)(=O)N3CCCCC3)ccc21` (centres undefined), for which the HER2 level % of control was -27.6% (active).

With `CCOC(=O)Cc1csc(NC(=O)C(C)(C)C)n1`, the HER2 level % of control was 135%.

As to `Cc1cc(C)nc(NC(=O)C(C)N2C(=O)c3ccccc3C2=O)n1` (centres undefined), the HER2 level % of control is 89.5%.

Regarding `c1ccc2cc3[nH]c(CN4CCCCC4)nc3cc2c1`, the HER2 level % of control is 96.1%.

Turning to `CCC(C)n1[nH]c(=O)c2c(C)cc(C)nc21` (centres undefined), the HER2 level % of control was 116%.

As for `CC1(C)CC(O)C(CCC(O)c2ccccc2)C(C)(C)N1` (centres undefined), the HER2 level % of control is 89.8%.

As for `COC(=O)[C@H](Cc1ccccc1)NC(=O)N1CC(C)OC(C)C1` (some centres undefined), the HER2 level % of control is 108%.

Consider `OC(COc1cccc2ccccc12)CN1CCN(c2ccccn2)CC1` (centres undefined), for which the HER2 level % of control was 105%.

Consider `CC(=O)Nc1nc(C)c(Cc2ccccc2)c(=O)[nH]1`, for which the HER2 level % of control is 142%.

For `Cc1cc(OCCN2CCCC2)ccc1C(C)C`, the HER2 level % of control was 63%.

Take `COCC(C)N=CC1=C(O)CC(C)(C)CC1=O` (centres undefined): the HER2 level % of control was 118%.

`COc1ccc(C2C(C#N)=C(N)Oc3n[nH]c(C)c32)cc1CN1CCN(c2ccc(F)cc2)CC1` (centres undefined): the HER2 level % of control is 117%.

As to `CCOC(=O)CNC(=O)CN1C(=O)CCSc2ccccc21`, the HER2 level % of control is 106%.

For `COc1ccccc1NC(=O)C1=C(C)NC2=C(C(=O)CCC2)C1c1ccc(C)o1` (centres undefined), the HER2 level % of control is 90.6%.

In the case of `COc1ccccc1-c1nnc(SCC(=O)Nc2cc(C)on2)o1`, the HER2 level % of control was 92.1%.

As to `COc1ccc(-c2cc3n(n2)CCc2nc4ccccc4n2-3)cc1`, the HER2 level % of control is 74.2%.

Take `CC(C)(C)n1nnnc1C(c1ccc2ncccc2c1)N1CCSCC1` (centres undefined): the HER2 level % of control is 92.2%.

For the compound `O=C1c2ccccc2C(=O)N1CCc1nn[nH]n1`, the HER2 level % of control is 90.3%.

With `Cc1nc2sc(C(c3ccco3)N3CCOCC3)c(O)n2n1` (centres undefined), the HER2 level % of control is 51%.

Consider `CCC1(C)N(O)C(C)(C)C(c2ccc(OC)cc2)=[N+]1[O-]` (centres undefined), for which the HER2 level % of control is 90.2%.

As to `COC(=O)c1ccc(NC(=O)C(C)N2C(=O)c3ccccc3C2=O)cc1` (centres undefined), the HER2 level % of control is -18.9% (active).

Consider `OC(COc1ccc2ccccc2c1)CN1CCOCC1` (centres undefined), for which the HER2 level % of control is 113%.

Consider `COc1ccccc1N1CCN(Cc2nnnn2CCc2ccccc2)CC1`, for which the HER2 level % of control was 102%.

Consider `Cc1c(NC(=O)c2coc(=O)c(Br)c2)c(=O)n(-c2ccccc2)n1C`, for which the HER2 level % of control is -15.4% (active).

Consider `COc1ccc(N2C(=O)CN=C2Nc2cccc(C)c2C)cc1OC`, for which the HER2 level % of control was 70.2%.

Turning to `N#Cc1c(NC(=O)CSc2nc3ccccc3c(=O)n2Cc2ccco2)sc2c1CCCC2`, the HER2 level % of control was 70.4%.

For the compound `CC(C)C(=O)N1CCN(CCN=CC2=C(O)CC(c3ccco3)CC2=O)CC1` (centres undefined), the HER2 level % of control was 116%.

Consider `Cc1cc(NC(=O)CN2CCCCC2C)nc2c1c(=O)oc1ccccc12` (centres undefined), for which the HER2 level % of control is 70%.

As to `O=C1CCc2cc(S(=O)(=O)N3CCC(C(=O)NCc4ccccc4Cl)CC3)ccc2N1`, the HER2 level % of control is 90.7%.

Turning to `O=C1c2ccccc2C(O)N1Cc1ccccc1Cl` (centres undefined), the HER2 level % of control is 99%.

Consider `Cn1c(=O)c2[nH]c(NCC3CCCO3)nc2n(-c2ccccc2)c1=O` (centres undefined), for which the HER2 level % of control was 83.7%.

`COc1ccccc1N1CCN(C(=O)c2ccc(S(=O)(=O)N3CCCCC3)cc2)CC1`: the HER2 level % of control was 135%.

With `O=c1[nH]c(CSc2ncc(-c3ccc(F)cc3)n2Cc2ccco2)nc2ccccc12`, the HER2 level % of control is -21.8% (active).

In the case of `CCN1CCc2c(C#N)c(NCc3ccccc3)nc(NCCO)c2C1`, the HER2 level % of control is 94.1%.

Regarding `CCC(=O)NC(=Nc1nc2ccccc2s1)NC(=O)CC`, the HER2 level % of control is 76%.

For `CCOC(=O)C1CCCN(C(=O)CN(c2ccc(OC)cc2)S(=O)(=O)c2c(C)noc2C)C1` (centres undefined), the HER2 level % of control is 95.7%.

Take `O=C(c1ccco1)N1CCN(C(=O)C2CC(c3ccc(F)cc3)=NO2)CC1` (centres undefined): the HER2 level % of control is 57.7%.

Consider `CCN(CC)C(=O)C1CCC(C)(C(=O)O)C1(C)C` (centres undefined), for which the HER2 level % of control was 100%.

As for `c1ccc2cc(OCCN3CCCC3)ccc2c1`, the HER2 level % of control is -25.1% (active).

With `CS(=O)(=O)N(CC(=O)N1CCN(Cc2ccc3c(c2)OCO3)CC1)c1ccc2c(c1)OCO2`, the HER2 level % of control is 100%.

For the compound `Cc1cc(=O)[nH]c(SCc2cc(Cl)ccc2OC(F)F)n1`, the HER2 level % of control was 103%.
